# Values without a mark were called inactive.
# Compound: ClCC(=O)N1CCCC1=O
# Assay: log2 ratio of Biotin-Ahx-Ub-VS probe labelling (fragment/DMSO); higher = less target engagement (more negative = stronger competition), active = hit call of the paper (q ≤ 0.05, log2 ratio ≤ -1)
# Settings: compound concentration: 200 uM; treatment time: 3 h
# Description: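 Competitive ABPP in HEK293T cell lysate. Lysates were treated with each chloroacetamide fragment at 200 µM for 3 h, then with Biotin-Ahx-Ub-VS (0.5 µM, 1 h), NeutrAvidin-enriched and analysed by diaPASEF LC-MS/MS. Protein LFQ was median-normalised; average log2 ratio is fragment/DMSO from an unpaired t-test (n=3 treated, n=44 DMSO). Hits: q ≤ 0.05, log2 ratio ≤ -1, unique peptides ≥ 2.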
# Sequence of UniProt O00507 (O00507 whole entry): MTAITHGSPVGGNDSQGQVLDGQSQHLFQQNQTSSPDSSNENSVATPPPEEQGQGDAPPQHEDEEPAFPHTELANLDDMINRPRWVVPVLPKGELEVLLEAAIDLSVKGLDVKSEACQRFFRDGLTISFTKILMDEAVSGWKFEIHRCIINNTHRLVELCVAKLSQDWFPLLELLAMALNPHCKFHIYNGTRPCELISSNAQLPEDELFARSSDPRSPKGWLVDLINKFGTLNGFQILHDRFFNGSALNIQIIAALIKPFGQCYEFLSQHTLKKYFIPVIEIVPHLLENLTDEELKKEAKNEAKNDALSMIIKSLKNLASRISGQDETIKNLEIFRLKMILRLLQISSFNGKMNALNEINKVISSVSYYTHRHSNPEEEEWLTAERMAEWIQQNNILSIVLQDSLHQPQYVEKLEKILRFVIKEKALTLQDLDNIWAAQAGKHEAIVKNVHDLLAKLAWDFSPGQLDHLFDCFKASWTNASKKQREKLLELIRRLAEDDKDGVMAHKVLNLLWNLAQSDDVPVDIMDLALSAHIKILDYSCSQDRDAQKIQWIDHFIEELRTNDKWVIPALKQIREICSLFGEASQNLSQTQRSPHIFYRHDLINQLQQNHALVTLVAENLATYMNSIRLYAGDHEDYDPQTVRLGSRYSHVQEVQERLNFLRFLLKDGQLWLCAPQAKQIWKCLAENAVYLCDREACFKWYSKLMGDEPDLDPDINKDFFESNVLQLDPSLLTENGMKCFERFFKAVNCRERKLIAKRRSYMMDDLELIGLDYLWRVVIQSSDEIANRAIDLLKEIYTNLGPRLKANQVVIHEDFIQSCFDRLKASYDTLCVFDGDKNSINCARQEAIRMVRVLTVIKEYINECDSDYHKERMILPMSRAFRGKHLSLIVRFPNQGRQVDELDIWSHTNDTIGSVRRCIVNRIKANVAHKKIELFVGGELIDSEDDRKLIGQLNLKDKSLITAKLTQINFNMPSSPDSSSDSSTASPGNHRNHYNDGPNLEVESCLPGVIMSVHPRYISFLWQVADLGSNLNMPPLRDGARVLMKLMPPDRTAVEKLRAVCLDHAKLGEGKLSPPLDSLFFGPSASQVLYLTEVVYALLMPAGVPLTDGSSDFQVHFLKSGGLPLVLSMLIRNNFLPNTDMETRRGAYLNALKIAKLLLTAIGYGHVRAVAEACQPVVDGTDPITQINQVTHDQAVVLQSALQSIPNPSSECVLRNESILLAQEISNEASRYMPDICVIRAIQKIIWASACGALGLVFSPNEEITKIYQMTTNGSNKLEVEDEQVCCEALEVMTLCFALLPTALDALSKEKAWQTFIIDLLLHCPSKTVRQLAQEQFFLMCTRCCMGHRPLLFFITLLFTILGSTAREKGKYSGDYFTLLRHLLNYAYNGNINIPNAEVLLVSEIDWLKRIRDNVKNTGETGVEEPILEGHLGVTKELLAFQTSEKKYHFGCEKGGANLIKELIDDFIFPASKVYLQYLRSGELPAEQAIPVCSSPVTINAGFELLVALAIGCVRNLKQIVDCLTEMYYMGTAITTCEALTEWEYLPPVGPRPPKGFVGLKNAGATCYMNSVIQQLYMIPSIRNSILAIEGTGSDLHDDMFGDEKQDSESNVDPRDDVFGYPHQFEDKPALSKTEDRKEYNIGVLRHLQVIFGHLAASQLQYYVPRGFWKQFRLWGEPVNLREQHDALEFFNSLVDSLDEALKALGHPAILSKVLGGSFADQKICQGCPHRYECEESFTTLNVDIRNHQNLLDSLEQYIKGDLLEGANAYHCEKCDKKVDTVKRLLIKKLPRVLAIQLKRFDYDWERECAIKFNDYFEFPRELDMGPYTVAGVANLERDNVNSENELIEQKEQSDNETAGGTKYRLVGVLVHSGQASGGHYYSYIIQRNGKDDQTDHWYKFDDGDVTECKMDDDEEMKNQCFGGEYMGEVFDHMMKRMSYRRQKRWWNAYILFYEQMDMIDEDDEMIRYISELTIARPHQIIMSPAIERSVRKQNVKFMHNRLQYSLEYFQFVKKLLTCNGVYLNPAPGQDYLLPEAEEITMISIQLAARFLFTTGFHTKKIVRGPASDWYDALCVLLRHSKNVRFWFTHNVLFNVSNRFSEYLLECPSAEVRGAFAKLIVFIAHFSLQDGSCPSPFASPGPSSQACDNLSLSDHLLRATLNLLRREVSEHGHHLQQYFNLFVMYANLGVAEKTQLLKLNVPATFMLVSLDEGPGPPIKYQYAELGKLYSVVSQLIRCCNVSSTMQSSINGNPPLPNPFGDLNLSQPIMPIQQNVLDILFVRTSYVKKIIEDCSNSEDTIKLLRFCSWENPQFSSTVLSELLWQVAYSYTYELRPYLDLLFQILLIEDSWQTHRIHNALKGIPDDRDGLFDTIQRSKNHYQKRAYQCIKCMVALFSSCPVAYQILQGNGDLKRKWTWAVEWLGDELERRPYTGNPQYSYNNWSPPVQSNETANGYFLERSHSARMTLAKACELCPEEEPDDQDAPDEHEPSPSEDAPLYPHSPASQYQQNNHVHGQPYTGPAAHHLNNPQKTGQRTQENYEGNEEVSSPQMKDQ
# Sequence of UniProt Q9Y5T5 (Q9Y5T5 whole entry, looked up): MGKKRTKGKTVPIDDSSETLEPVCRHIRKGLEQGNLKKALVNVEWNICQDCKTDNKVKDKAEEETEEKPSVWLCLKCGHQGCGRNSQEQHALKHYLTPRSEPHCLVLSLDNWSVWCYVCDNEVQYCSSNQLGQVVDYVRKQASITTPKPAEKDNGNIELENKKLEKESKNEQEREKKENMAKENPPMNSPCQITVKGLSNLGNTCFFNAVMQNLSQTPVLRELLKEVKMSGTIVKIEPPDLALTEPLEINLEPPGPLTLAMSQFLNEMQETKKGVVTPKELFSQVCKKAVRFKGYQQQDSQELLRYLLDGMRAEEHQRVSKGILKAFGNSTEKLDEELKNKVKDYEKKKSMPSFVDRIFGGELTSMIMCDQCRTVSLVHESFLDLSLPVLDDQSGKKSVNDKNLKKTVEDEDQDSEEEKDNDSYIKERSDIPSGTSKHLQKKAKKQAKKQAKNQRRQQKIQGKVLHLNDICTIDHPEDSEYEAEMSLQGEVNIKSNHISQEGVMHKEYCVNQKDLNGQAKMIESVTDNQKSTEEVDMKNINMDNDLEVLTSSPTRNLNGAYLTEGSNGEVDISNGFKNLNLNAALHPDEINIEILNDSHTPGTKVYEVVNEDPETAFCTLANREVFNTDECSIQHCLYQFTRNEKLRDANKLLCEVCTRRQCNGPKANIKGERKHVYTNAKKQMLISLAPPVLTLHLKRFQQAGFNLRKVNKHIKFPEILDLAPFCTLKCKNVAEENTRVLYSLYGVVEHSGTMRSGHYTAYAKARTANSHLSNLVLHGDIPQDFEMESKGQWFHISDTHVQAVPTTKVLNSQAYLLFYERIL
# Sequence of UniProt Q92905 (Q92905 whole entry, looked up): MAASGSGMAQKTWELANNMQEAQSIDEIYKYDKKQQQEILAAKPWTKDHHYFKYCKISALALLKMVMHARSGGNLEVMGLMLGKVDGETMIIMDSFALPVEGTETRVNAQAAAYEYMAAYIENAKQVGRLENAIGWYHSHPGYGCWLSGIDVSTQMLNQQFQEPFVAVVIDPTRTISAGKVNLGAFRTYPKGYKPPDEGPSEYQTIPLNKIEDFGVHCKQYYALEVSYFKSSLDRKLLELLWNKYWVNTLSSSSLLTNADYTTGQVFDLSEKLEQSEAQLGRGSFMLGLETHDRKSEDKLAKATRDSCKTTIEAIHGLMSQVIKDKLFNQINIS
# Sequence of UniProt Q9NP73 (Q9NP73 whole entry): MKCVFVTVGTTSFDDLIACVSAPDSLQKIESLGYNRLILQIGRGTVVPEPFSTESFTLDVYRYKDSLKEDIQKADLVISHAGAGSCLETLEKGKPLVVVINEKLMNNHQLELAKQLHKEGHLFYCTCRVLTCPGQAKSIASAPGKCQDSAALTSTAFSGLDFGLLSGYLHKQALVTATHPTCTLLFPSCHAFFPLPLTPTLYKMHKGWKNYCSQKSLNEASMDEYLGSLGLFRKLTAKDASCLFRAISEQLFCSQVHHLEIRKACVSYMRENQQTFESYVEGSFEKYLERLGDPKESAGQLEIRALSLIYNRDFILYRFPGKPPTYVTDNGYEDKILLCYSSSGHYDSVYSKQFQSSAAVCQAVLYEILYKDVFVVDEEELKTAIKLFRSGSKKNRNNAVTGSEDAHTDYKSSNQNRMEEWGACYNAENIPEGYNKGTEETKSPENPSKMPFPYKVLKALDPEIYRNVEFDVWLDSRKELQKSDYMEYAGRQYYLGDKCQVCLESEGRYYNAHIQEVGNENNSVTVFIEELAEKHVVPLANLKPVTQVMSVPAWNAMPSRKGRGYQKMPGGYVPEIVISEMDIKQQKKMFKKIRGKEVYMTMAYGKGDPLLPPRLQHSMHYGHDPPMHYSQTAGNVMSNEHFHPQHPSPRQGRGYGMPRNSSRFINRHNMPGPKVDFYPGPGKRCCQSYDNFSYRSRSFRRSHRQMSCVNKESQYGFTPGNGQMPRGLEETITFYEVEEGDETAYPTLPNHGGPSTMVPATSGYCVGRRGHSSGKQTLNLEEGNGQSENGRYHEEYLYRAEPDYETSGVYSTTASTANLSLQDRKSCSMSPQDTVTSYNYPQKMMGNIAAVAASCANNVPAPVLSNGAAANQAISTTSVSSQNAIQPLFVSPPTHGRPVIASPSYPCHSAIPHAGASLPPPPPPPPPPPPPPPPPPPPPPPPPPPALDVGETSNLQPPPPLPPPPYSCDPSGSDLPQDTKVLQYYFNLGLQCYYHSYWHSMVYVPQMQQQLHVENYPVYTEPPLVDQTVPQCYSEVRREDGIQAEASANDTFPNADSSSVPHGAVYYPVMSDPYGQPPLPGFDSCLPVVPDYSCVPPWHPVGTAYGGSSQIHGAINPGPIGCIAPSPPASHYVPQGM
# Sequence of UniProt Q96FW1 (Q96FW1 whole entry): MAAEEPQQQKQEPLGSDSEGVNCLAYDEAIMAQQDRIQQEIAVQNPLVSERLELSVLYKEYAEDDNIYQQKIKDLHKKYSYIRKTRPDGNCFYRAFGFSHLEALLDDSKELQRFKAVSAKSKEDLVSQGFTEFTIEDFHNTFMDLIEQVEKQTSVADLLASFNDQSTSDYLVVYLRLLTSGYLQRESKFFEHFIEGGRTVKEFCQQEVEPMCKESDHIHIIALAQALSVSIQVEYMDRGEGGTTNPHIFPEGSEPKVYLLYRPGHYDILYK
row,Target,log2 ratio of Biotin-Ahx-Ub-VS probe labelling
1,USP24 (UniProt Q9UPU5),-0.396
2,FAM105A (UniProt Q9NUU6),-0.739
3,YOD1 (UniProt Q5VVQ6),-0.311
4,ATXN3 (UniProt P54252),-0.301
5,OTUD4 (UniProt Q01804),-0.294
6,USP4 (UniProt Q13107),-0.146
7,OTUB1 (UniProt Q96FW1),-0.0612
8,UniProt O00487,0.00332
9,UniProt Q9UGI0,-0.149
10,ALG13 (UniProt Q9NP73),0.188
11,UniProt Q5T2D3,-0.924
12,USP5 (UniProt P45974),-0.246
13,EIF3H (UniProt O15372),0.0752
14,UniProt Q9P2H5,-0.151
15,USP36 (UniProt Q9P275),-0.0906
16,OTUD6B (UniProt Q8N6M0),-0.48
17,USP25 (UniProt Q9UHP3),-0.183
18,USP34 (UniProt Q70CQ2),-0.582
19,PRPF8 (UniProt Q6P2Q9),0.106
20,USP14 (UniProt P54578),-0.184

row,Target,log2 ratio of Biotin-Ahx-Ub-VS probe labelling
1,USP19 (UniProt O94966),-0.376
2,UniProt P51784,-0.126
3,USP47 (UniProt Q96K76),-0.175
4,UCHL5 (UniProt Q9Y5K5),-0.166
5,USP22 (UniProt Q9UPT9),-0.616
6,VCPIP1 (UniProt Q96JH7),-0.53
7,USP9X (UniProt Q93008),-0.16
8,USP48 (UniProt Q86UV5),-0.22
9,USP16 (UniProt Q9Y5T5),-0.298
10,USP28 (UniProt Q96RU2),-0.413
11,USP7 (UniProt Q93009),-0.135
12,USP8 (UniProt P40818),-0.417
13,USP42 (UniProt Q9H9J4),-0.218
14,USP39 (UniProt Q53GS9),0.0278
15,UniProt O00507,-0.733
16,OTUD5 (UniProt Q96G74),-0.377
17,UCHL3 (UniProt P15374),0.027
18,COPS5 (UniProt Q92905),0.159
19,EIF3F (UniProt O00303),-0.166
20,UniProt Q8TE49,-0.249
